Source: PubChem BioAssay
An excerpt weighted towards active compounds, which were near 6% of everything screened.
D1 ag – human D1 receptor agonism. P21728. HEK293 T-REx D1 cells, calcium flux, agonist mode. activation, % at 2 µM. 1% of 360,000 active. AID 504660; in the data active = activation above about 30%; also: 0% is about no effect
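Tetracycline-induced HEK293 TREx D1 cells, force-coupled to calcium signalling, were dye-loaded with a no-wash calcium kit. Compound was pin-added after a 10 s baseline. Fluorescence was read kinetically at 1 cycle/s for 180 s, with calcium rises flagged as agonism.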
D3 ag – D3 dopamine receptor (human) agonism; D3R DiscoveRx beta-arrestin cells, luminescence, 90 min; max activation, %; 0.58% of 410,000 active; AID 652048; in the data active = max activation above about 30%; also: 0% is about no effect
Target sequence (P35462 whole entry, looked up): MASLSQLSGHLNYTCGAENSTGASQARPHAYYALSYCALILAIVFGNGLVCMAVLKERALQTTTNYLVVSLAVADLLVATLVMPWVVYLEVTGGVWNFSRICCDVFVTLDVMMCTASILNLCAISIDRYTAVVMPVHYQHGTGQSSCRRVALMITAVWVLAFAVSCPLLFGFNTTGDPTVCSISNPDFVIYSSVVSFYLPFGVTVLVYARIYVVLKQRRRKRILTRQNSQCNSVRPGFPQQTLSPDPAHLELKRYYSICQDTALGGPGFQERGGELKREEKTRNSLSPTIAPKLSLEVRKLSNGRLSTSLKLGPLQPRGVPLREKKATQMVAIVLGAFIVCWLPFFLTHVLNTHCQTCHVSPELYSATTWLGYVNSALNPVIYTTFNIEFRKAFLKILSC
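Agonist mode: compounds and dopamine controls were applied to plated cells for 90 min at 37 degrees C after an overnight attachment at 1500 cells/well. Luminescent read-out followed 30 - 60 minutes at room temperature with DiscoveRx detection reagent.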
Chronic BCR inh – inhibitors of chronic active B-cell receptor signaling. ABC-DLBCL IkBa-CBG/CBR reporter, luminescence ratio, 4 h. AID 493014. 0.05% of 340,000 active. Potency, µM (doses to about 46.1 µM), for inactives: at the top dose activity change, negative = inhibition, most hits filed as inhibitors; active = well fitted inhibition curve with a large enough effect in the signal ratio, with a control signal flat, not every such curve was filed as active; inconclusive = small, poorly fitted or top-dose-only effect, or effect the other way, or a change in a side signal; the % refers to the signal ratio;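 also: potency is read from the fitted curve at half-maximal effect; plate controls were basal doxycycline-induced cells for no effect and cells given 10 µM MG132 for full effect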
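Cell line TMD8 (human ABC DLBCL), stably expressing tet-inducible CBG68-IkBa fusion and CBR; IMDM/0.5% FBS; cpd up to 46 uM; dox induction, 4 h, 37C/5% CO2; dual luminescence; green/red ratio; MG132 control.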
D1 antagonist – blocks dopamine activation of the human D1 receptor; 3.2% of 360,000 active; AID 504652; P21728; activity change, negative = inhibition, % at 10 µM; HEK293 TREx D1 cells, calcium flux, dopamine EC80; active compounds read low; in the data active = activity change below about -30%; also: % is scaled to controls: 0 for no effect and ±100 for the full control effect
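Calcium flux readout: force-coupled, inducible Hek293 Trex D1 line, cells induced overnight at 30 C with tetracycline, dye-loaded 30–90 min at RT. Antagonism scored against EC80 dopamine challenge given 180 s after compound.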
D1 potentiator – potentiators of human D1 dopamine receptor | P21728 | AID 504651 | HEK293 TREx D1 cells, calcium flux, dopamine EC20 potentiation | potentiation, % at 10 µM | 0.036% of 360,000 active; in the data active = potentiation above about 30%; also: 0% is about no effect
D3 antag – antagonists of human D3 dopamine receptor; D3R cells, DiscoveRx beta-arrestin luminescence, antagonist mode; active compounds read low; max response, negative = inhibition, %; 2.5% of 360,000 active; in the data active = max response below about -50%; inconclusive = no clear call, values can overlap the other calls; also: % is scaled to controls: 0 for no effect and ±100 for the full control effect
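Cells expressing the human receptor were seeded at 1500 cells/well, incubated overnight at 37 degrees C in 5% CO2, then exposed to library compounds with dopamine controls for 90 minutes at 37 degrees C before luminescent detection.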
Numbers without * were called inactive; ? = inconclusive; nt = not tested or not shown; ! = not confirmed by another sample.

SMILES	D1 ag	D3 ag	Chronic BCR inh	D1 antagonist	D1 potentiator	D3 antag
CCCCCCCN(CC)CCCC(O)c1ccc(NS(C)(=O)=O)cc1 (configuration not stated)	nt	-26	nt	nt	nt	nt
Cc1ccc(Cl)cc1NC(=O)NCCN1CCCCC1	11	-13	0%	-8	-3	-67*
CSc1ccccc1NC(=O)Nc1cccc(Cl)c1	16	-29	?	-40*	-21	?
Cc1ccc(OCC(=O)Nc2cccc(S(=O)(=O)NC3=NCCCCC3)c2)cc1C	10	-4	?	6	-1	4
Cc1nc2ncnn2c(C)c1CCC(=O)NC(C)c1ccc2c(c1)OCCO2 (configuration not stated)	nt	-1	?	nt	nt	36
COc1cc(OC)cc(C(=O)Nc2cccc(-c3cn4ccsc4n3)c2)c1	1	7	nt	-7	-2	nt
COc1cc(/C=C2/NC(=O)N(Cc3ccccc3F)C2=O)cc(OC)c1O	3	4	16%	-38*	-6	-20
CCS(=O)(=O)NCCc1csc(-c2cccnc2)n1	0	-1	7%	-36*	4	-14
CCOCCCNc1nc(=S)[nH]c2cc(OC)c(OC)cc12	0	1	11%	7	-1	-27
CC(NC(=O)COC(=O)c1cc(NS(=O)(=O)c2ccc(Cl)c([N+](=O)[O-])c2)ccc1O)C1CC2CCC1C2 (configuration not stated)	7	-4	?	-31*	-7	-61*
COc1cccc(C(C)(O)c2nc(-c3ccc(S(C)(=O)=O)cc3)cs2)c1 (configuration not stated)	nt	80*	nt	nt	nt	-13
O=S(=O)(Nc1ncn[nH]1)c1ccc2ccccc2c1	2	1	-4%	10	-3	0
COc1cc(/C=N/NC(=O)c2ccc(CSc3nncn3C)cc2)ccc1OCC(=O)N1CC(C)OC(C)C1 (configuration not stated)	-1	-7	0%	5	-3	2
O=C(CNC(=O)c1ccccc1Br)N/N=C\c1cc([N+](=O)[O-])cc(Br)c1O	1	-27	-1%	-10	-4	-76*
CCOc1ccccc1NC(=O)C(OC(=O)C1CC1)c1ccccc1 (configuration not stated)	30*	12	-10%	-18	-2	27
COC(=O)c1cc(O)cc(OC)c1Oc1cc(C)cc(O)c1C(=O)O	1	1	?	9	-5	?
CCOC(=O)[C@]12CCC=C1N(Cc1ccc(Cl)cc1Cl)C(=O)[C@H](CC(=O)NCCc1ccccc1OC)C2	nt	2	nt	nt	nt	-6
Cc1cc(C)[n+]2n1C(=O)C(c1ccccc1)=C2[O-]	2	50*!	?	0	0	-13
COc1ccc2c(c1)c(CC(=O)OCC(=O)O)c(C)n2C(=O)c1ccc(Cl)cc1	1	-2	?	25	10	-54*
CN(Cc1nccs1)C(=O)c1ccc(OC2CCN(CCc3ccccc3)CC2)cc1	6	-29	-1%	-54*	-11	?
CCN(c1ccccc1)S(=O)(=O)c1cccc(C(=O)NCC(c2ccco2)N2CCCC2)c1 (configuration not stated)	11	-9	0%	0	9	-58*
CCCS(=O)(=O)c1ncc(Cl)c(C(=O)Nc2c(C(=O)Nc3ccccc3)oc3ccccc23)n1	3	-26	nt	-14	-2	nt
CCC(NC(=O)c1ccc2nc(Cc3ccc(OC)cc3)oc2c1)c1ccncc1 (configuration not stated)	21	-9	-3%	-41*	-8	22
O=C1c2cccc3c(O)ccc(c23)C(=O)N1Cc1ccccc1	366*	8	?	48	18	16
Cc1ccc(S(=O)(=O)N(C)C)cc1NC(=O)CSc1nnc(C2CC2)n1C1CC1	1	-3	3%	-68*	4	-11
SMILES	D1 ag	D3 ag	Chronic BCR inh	D1 antagonist	D1 potentiator	D3 antag
COc1ccc(OC)c(CCNC(=O)Cn2ccc3cc(S(=O)(=O)N4CCCCC4)ccc32)c1	7	-17	nt	-2	-4	nt
COc1cccc(NC(=O)CN(C)C(C)C(=O)Nc2ccc(S(=O)(=O)N3CCCC3)cc2)c1 (configuration not stated)	4	1	-1%	-34*	13	2
CCCCNC(=O)C1(C)CCN1C(=O)c1cc2ccccc2s1 (configuration not stated)	nt	4	nt	nt	nt	26
O=C(OCc1cnc(Cl)s1)c1ccccc1Cl	1	2	-7%	-12	3	-1
COc1cc2c(cc1OC)CN(C(=O)c1cccc(S(=O)(=O)N3CCc4ccccc43)c1)CC2	5	1	-10%	-34*	-4	4
Cn1cc([N+](=O)[O-])cc1-c1nc2ccccc2n1C	3	1	0%	-34*	-3	1
Cc1ccc(OCC(=O)Nc2ccc3nc(SCC(=O)N4CCc5ccccc54)sc3c2)cc1	0	-6	nt	-35*	4	nt
O=C(c1cc2cc(F)ccc2[nH]1)N1CCCC(Nc2ccc(F)cc2)C1 (configuration not stated)	6	2	-7%	-35*	-8	-4
Cc1ccc(-n2c(=O)c3ccccc3n(CC(=O)Nc3cccc(C(F)(F)F)c3)c2=O)cc1	7	7	nt	6	1	nt
CCc1ccc(N(C(=O)c2csnn2)C(C(=O)NC(C)(C)C)c2ccccn2)cc1 (configuration not stated)	3	1	7%	1	0	15
COc1ccc(CN(C)c2ccc(S(=O)(=O)N3CCN(C)CC3)cc2[N+](=O)[O-])cc1OC	23	4	-10%	-46*	-11	19
O=[S+]([O-])(c1ccc2c(c1)OCCO2)N1CCN([S+](=O)([O-])c2ccc(F)cc2Br)CC1	7	nt	nt	-8	-2	nt
Cc1ccc(S(=O)(=O)N/N=C/c2c(F)cccc2Cl)cc1	3	-7	3%	-25	-1	-87*
COc1ccc(C2C(=O)N(C3CCC(C)CC3)CC(=O)N2C2CCCC2)cc1OC (configuration not stated)	0	-15	-3%	9	2	nt
CN(C)S(=O)(=O)N1CCN(c2ccccc2Cl)CC1	3	8	0%	5	2	8
CCN1CCN(C(=O)Cn2c(-c3cccs3)cc3cc(Cl)ccc32)CC1	1	6	nt	-5	-2	nt
CCc1nc2c(OCc3ccc(OC)cc3)cccn2c1N(C)C(=O)C(C)C	nt	-10	nt	nt	nt	8
COc1ccc(CCNC(=O)CCc2c(C)c3cc4c(C)coc4cc3oc2=O)cc1	22	7	nt	-51*	-1	nt
CCOC(=O)C1CCCN(C/C=C/c2ccccc2[N+](=O)[O-])C1 (configuration not stated)	3	-30	-16%	-1	-5	-64*
Cc1ccc(-n2ncc(C(=O)NCCN3CCc4ccccc4C3)c2C2CCN(C(=O)OC(C)(C)C)CC2)c(C)c1	1	-29	nt	66	5	nt
